Results as given in PubChem BioAssay AID1259415 (National Center for Advancing Translational Sciences (NCATS), 2018).
In all, about 410,000 compounds went through this assay and about 18,000 (4.4%) were called active. Roughly 7% stayed inconclusive and do not appear here. No stated cut-off is given here; in the data, active means activity change below about -60%; inconclusive means no clear call, values can overlap the other calls; inactive means above about -39%. For the sample, actives were picked, then their nearest neighbours and some compounds at random.

assay: qHTS Assay for inhibitors of the human cytomegalovirus (HCMV); conditions: HFF cells, HCMV-luciferase reporter, 72 h; at 57.5 µM; stronger effect = lower value
Outline: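 Cell-based, HFFs, 1000 cells/well, 16 h 37C; cpds in DMSO + HCMV-luc, MOI 1 PFU/cell; 72 h 37C; OneGlo luminescence after 5 min RT; norm. to buffer vs Salinomycin 10uM.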
On the % scale 0 is the no-effect control and ±100 the full control effect.

Structure (SMILES)	activity change, negative = inhibition
CC(CC(=O)Nc1ccccc1)n1ccnc1 (stereo unspecified)	39% (inactive)
CCCCC[C@H](C)N1C[C@@H](COCc2ccccc2)Oc2cc(N3CCC[C@@H]3CO)ccc2S1(=O)=O	15% (inactive)
CC(=O)c1ccc(NC(=O)CCc2nc(-c3ccc(C)cc3)no2)cc1	2.06% (inactive)
O=C(CSc1nnc(-c2cccs2)n1Cc1ccccc1)N1CCc2ccccc2C1	-10.6% (inactive)
CC1(C)C(C=C(Cl)Cl)C1C(=O)NC(O)C(=O)c1ccccc1 (stereo unspecified)	-33.9% (inactive)
CC(C)c1ccc(Nc2ncccc2C#N)cc1	52.9% (inactive)
COc1ccc2c(c1)C=C(C(=O)NCc1cc(Br)ccc1OC)CO2	-22.6% (inactive)
O=C(CCc1nnc2ccc(NCCCN3CCCC3=O)nn12)NCc1ccccc1Cl	0% (active)
N#Cc1ccc(CSc2nnc3ccccn23)cc1	-25.8% (inactive)
Cc1ccc(-c2cc(-c3coc4ccccc4c3=O)c3c(n2)-c2cc(Cl)ccc2OC3)cc1	21.6% (inactive)
O=C(COc1ccc(NC(=O)c2ccccc2[N+](=O)[O-])cc1)c1ccc(F)cc1	-16.6% (inactive)
O=C1CCCCN1CCCC(=O)N1CCCC(Nc2ccc(F)cc2)C1 (stereo unspecified)	4.92% (inactive)
C/C(=N\OCC(=O)Nc1ccc(Br)cc1)c1cccs1	-6.56% (inactive)
O=C(NNC(=O)c1cccc(S(=O)(=O)Nc2ccc(Cl)cc2)c1)c1ccc(=O)[nH]c1	24% (inactive)
O=C(Cn1c(=O)n(CC2CS2)c2ccccc21)N1CCCCC1 (stereo unspecified)	-89.4% (active)
COc1ccc(-c2csc(NC(=O)c3ccc(N4C(=O)CCC4=O)cc3)n2)cc1OC	-70.7% (active)
CCN(c1ccc(Cl)cc1)S(=O)(=O)c1nnc(NC(=O)c2ccco2)s1	39.9% (inactive)
O=C(NCc1ccc(Cl)cc1)C1CCN(S(=O)(=O)c2cccs2)CC1	-33.3% (inactive)
Cc1cc2c(cc1C)N1C(=O)c3cc4ccccc4cc3NC(=O)C1C(=O)N2 (stereo unspecified)	-73.2% (active)
Cn1c(=O)[nH]c(=O)c2c1nc(NCCc1ccccc1)n2Cc1ccc(F)cc1	26.5% (inactive)
COc1ccc(Cc2nc3ccc(C(=O)NCc4ccccc4Cl)cc3o2)cc1	-18% (inactive)
CCOc1ccc(N(CC)C(=O)c2cc3c(=O)oc4ccccc4c3s2)cc1	5.06% (inactive)

Structure (SMILES)	activity change, negative = inhibition
O=C(NCC12CC3CC(CC(C3)C1)C2)c1cc2nc(-c3ccccc3)cc(C(F)(F)F)n2n1	-2.2% (inactive)
CC(CNC(=O)c1nnc(Cc2cccc(F)c2)o1)c1ccccc1 (stereo unspecified)	-15.6% (inactive)
COc1ccc(C(=O)C[n+]2ccc(N)c(C)c2C)cc1	-93.4% (active)
COc1cc(C2NC(=O)NC(c3ccccc3)=C2C(C)=O)c(Br)cc1OCC(N)=O (stereo unspecified)	-0.681% (inactive)
Cc1cc(F)ccc1S(=O)(=O)Nc1ccc(C(=O)N(C)Cc2ccco2)cc1	-17.3% (inactive)
CC1=C(C(=O)OCc2ccc(C)cc2)C(c2ccccc2Cl)CC(=O)N1 (stereo unspecified)	-36.9% (inactive)
CN1CCC(CN)(N2CCN(c3ccccc3)CC2)CC1	-78.1% (active)
CCCCSc1ncnc2c1sc1nc(N3CCOCC3)c3c(c12)CCCC3	1.23% (inactive)
CC1CCN(S(=O)(=O)c2ccc3c(c2)N(CC(=O)NCCc2ccccc2)C(=O)CO3)CC1	-11.1% (inactive)
CCC[C@H]1[C@H](NCC2CCCCC2)CC[C@@]23CCCN2C(=O)CCC[C@@H]13	-6.34% (inactive)
COc1ccccc1NC(=O)CSc1oc(-c2ccco2)nc1S(=O)(=O)c1ccc(Br)cc1	12.2% (inactive)
CCOc1ccc(NC(=O)c2c(NCc3cccc(OC)c3OC)sc3c2CCC3)cc1	13% (inactive)
CCOC(=O)c1cc2c(=O)n3ccccc3nc2n(Cc2ccco2)c1=NC(=O)c1ccc(F)cc1	-0.814% (inactive)
CCn1cc(C(=O)OCC(=O)Nc2cccc(C)c2)c(=O)c2ccc(C)nc21	37.7% (inactive)
Cc1ccc(S(=O)(=O)Nc2ccccc2CNc2c(C)n(C)n(-c3ccccc3)c2=O)cc1	-7.12% (inactive)
Cc1ccc(NC(=O)CSc2nnc3[nH]c(=O)cc(C)n23)cc1Cl	-38.5% (inactive)
CCOc1cc2[nH]c(=S)n(CCCN3CCCC3=O)c(=O)c2cc1OCC	-13% (inactive)
COc1ccc(Cl)cc1NC(=O)Cn1c(=O)c2ccccc2n2nncc12	11.9% (inactive)
COC(=O)c1ccccc1NC(=O)c1cnn(-c2ccc(F)cc2)c1-n1cccc1	-4.4% (inactive)
CCCN(CCC)S(=O)(=O)c1ccc(C(=O)Nc2sc3c(c2C(=O)OC)CCN(CC)C3)cc1	-35.8% (inactive)
O=C(O)c1cccc(N=NN2CCCCCC2)c1	134% (inactive)
COc1ccc(-c2cc(-c3nc(-c4cc(OC)c(OC)c(OC)c4)no3)[nH]n2)c(OC)c1	-68.8% (active)

Structure (SMILES)	activity change, negative = inhibition
CCOC(=O)C(CCOc1cccc(CC)c1)C(=O)OCC	-23.8% (inactive)
Oc1cccc2cc(-c3ccncc3)cnc12	-101% (active)
Cn1c(SCc2c(F)cccc2Cl)nnc1-c1cnccn1	-2.73% (inactive)
CSc1ncc(Cl)c(C(=O)Nc2ccc(S(=O)(=O)N3CCCC(C)C3)cc2)n1 (stereo unspecified)	-86% (active)
CN(c1ccccc1)S(=O)(=O)c1cc(C(=O)OCC(=O)N2CCN(C(=O)c3ccco3)CC2)ccc1Cl	-12% (inactive)
COC(=O)c1cnn(-c2ccc(C(=O)Nc3ccc(OC(F)(F)F)cc3)cc2)c1N	-14.8% (inactive)
CC(C)c1ccc(NC(=O)Cn2c3ncccc3c(=O)n2-c2ccccc2)cc1	8.47% (inactive)
O=C(N/N=C/c1ccc(O)c(O)c1)C1c2ccccc2Oc2ccccc21	23.9% (inactive)
C=CCSc1nnc2c(n1)-c1cccc3cccc-2c13	41.1% (inactive)
CCN(CCCNC(=O)Cn1ncc2c([nH]c3ccccc32)c1=O)c1cccc(C)c1	19.5% (inactive)
CC(C)(C)OC(=O)C[C@@H]1C/C=C\C[C@@H](CC(=O)N[C@H](CO)Cc2ccccc2)C(=O)NC[C@@H](c2ccccc2)OC1=O	-6.88% (inactive)
CN(Cc1cccnc1)C(=O)c1cc(COc2ccc3ncccc3c2)on1	-81.6% (active)
CCOc1ccc(NC(=O)c2c(NC(=O)Cc3ccccc3)sc3c2CCC(C)C3)cc1 (stereo unspecified)	-34.6% (inactive)
COc1ccc(NS(=O)(=O)c2cccc(C(=O)NCCc3ccc(S(N)(=O)=O)cc3)c2)cc1	-1.91% (inactive)
Cc1ccc(-n2c(SCC(=O)Nc3ncc(Cl)cc3Cl)nc3ccccc32)cc1	-98.7% (active)
CCN(CCCNC(=O)CSc1cc(=O)n(C)c2cc(Cl)ccc12)c1cccc(C)c1	1.12% (inactive)
COc1ccc(C2=NC3(CCCCC3)N(CC(=O)Nc3ccc(C(C)C)cc3)C2=O)cc1	-14.7% (inactive)
N#CC1=C(SCc2ccc(C#N)cc2)N=C(N)C(c2nc(-c3ccccc3)cs2)C12CCCCC2 (stereo unspecified)	-98.4% (active)
COc1ccc(N2CCN(c3ccc([N+](=O)[O-])nc3)CC2)cc1	-29.8% (inactive)
COC1=CCC2([N+](=O)[O-])CN(CC(=O)O)CC1([N+](=O)[O-])C2 (stereo unspecified)	-16.1% (inactive)
Cn1cnnc1SCC(=O)NNC(=O)COc1ccc(Br)cc1	-26.5% (inactive)
CCCOc1ccc(N2CC(C(=O)Nc3ccccn3)CC2=O)cc1 (stereo unspecified)	6.17% (inactive)

Structure (SMILES)	activity change, negative = inhibition
Cc1ccccc1-c1csc(C(O)c2cccc(Cl)c2)n1 (stereo unspecified)	-10.3% (inactive)
Cc1ccccc1OCC(=O)Nc1ccc(N2CCN(C(=O)C(C)C)CC2)c(Cl)c1	1.1% (inactive)
CCOc1ccc(NC(=O)C(=O)NCCc2csc3nc(-c4ccccc4F)nn23)cc1	18.8% (inactive)
OCc1cnc(SCc2ccc(F)cc2)n1Cc1ccc(F)cc1	-26.3% (inactive)
CCCOc1ccccc1C1CC(=O)Nc2cc3c(cc21)OCO3 (stereo unspecified)	-61.8% (active)
S=c1c2[nH]cnc2ncn1CCSc1ncnc2nc[nH]c12	-16% (inactive)
COc1ccc(C(=O)N(Cc2ccccc2)c2ccc(C)cc2)cc1S(=O)(=O)N1CCOCC1	-15.2% (inactive)
O=C(Cc1cccs1)N(CC1CCCO1)C1(C(=O)NC2CCCCC2)CCCCC1 (stereo unspecified)	-20.9% (inactive)
Cc1nc2ccc(S(=O)(=O)N(CC(=O)Nc3ccc(F)cc3)Cc3ccccc3)cc2s1	-20.3% (inactive)
COC(=O)c1ccccc1NC(=O)c1ccc(COc2ccccc2Cl)o1	14.7% (inactive)
COc1ccc(OC)c(CNC(=O)CN2C(=O)CCn3nc(-c4cn(C)c5ccccc45)cc32)c1	3.11% (inactive)
COc1ccc(Cn2ccn(Cc3cccc(OC)c3)c(=O)c2=O)cc1	6.59% (inactive)
COc1ccc2c(C)c(CCC(=O)NCc3ccc(OC)c(OC)c3)c(=O)oc2c1	-7.55% (inactive)
Cc1ccc(C(=O)N/N=C\c2cc(Br)c(Br)o2)cn1	-32.6% (inactive)
COc1ccccc1-c1noc(CSc2nc(C)cc(=O)[nH]2)n1	-61.9% (active)
Cc1ccc2c(c1)c1ncnc(N3CCc4ccccc4C3)c1n2C	110% (inactive)
Cc1ccc2c(O)c(Cc3ccccc3)c(=O)[nH]c2n1	22% (inactive)
COc1cccc(NC(=O)N2CCC(NC(=O)C(Cc3cccc(C)c3)NC(C)=O)CC2)c1 (stereo unspecified)	-66.8% (active)
COC(=O)C1=C(C)N(C(C)c2ccccc2)C(=O)/C1=C\c1ccco1 (stereo unspecified)	29.2% (inactive)
O=C(CSCc1cnn(-c2ccccc2)c1-n1cccc1)NCc1ccc(Cl)cc1	-3.89% (inactive)
